Data as given in PubChem BioAssay (NCATS).
Results filed as inconclusive are left out. Calls of active or inactive are those of the source. Unless noted, calls follow the shape of the dose curve; as a rule, active = well fitted inhibition curve with a large enough effect; inconclusive = small, poorly fitted or top-dose-only effect; inactive = flat fitted curve, though single readings scatter.

How the values were obtained:
[1] = qHTS profiling for inhibitors of Plasmodium falciparum proliferation (AID 504749); also: potency is read from the fitted curve at half-maximal effect;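 as to activity, negative = inhibition: 0% = DMSO vehicle and full inhibition = artemisinin control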; as to all read-outs here: nearly all actives have a fitted effect of over 60% in size; details: P. falciparum in erythrocytes, SYBR Green DNA, 72 h; for activity, negative = inhibition: at 28.7 µM (top of the series)
Procedure, shortened: (§1)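 P. falciparum-infected erythrocytes (0.3% parasitemia, 2.5% hematocrit final) were exposed to compounds for 72 h at 37 C in 5% CO2, then lysed with SYBR Green buffer overnight at room temperature; parasite DNA fluorescence was normalized to artemisinin and DMSO controls.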

3D7 = experiment: as above; details: P. falciparum in erythrocytes, SYBR Green DNA, 72 h; series mostly up to 28.7 µM
Procedure, shortened: as §1

7G8 = experiment: as above; details: P. falciparum in erythrocytes, SYBR Green DNA, 72 h; series mostly up to 28.7 µM
Procedure, shortened: as §1

AA1029 = experiment: as above; details: P. falciparum in erythrocytes, SYBR Green DNA, 72 h; series mostly up to 28.7 µM
Procedure, shortened: as §1

AS120 = experiment: as above; details: P. falciparum in erythrocytes, SYBR Green DNA, 72 h; series mostly up to 28.7 µM
Procedure, shortened: as §1

ATS189 = experiment: as above; details: P. falciparum in erythrocytes, SYBR Green DNA, 72 h; series mostly up to 28.7 µM
Procedure, shortened: as §1

ATS95 = experiment: as above; details: P. falciparum in erythrocytes, SYBR Green DNA, 72 h; series mostly up to 28.7 µM
Procedure, shortened: as §1

C2A = experiment: as above; details: P. falciparum in erythrocytes, SYBR Green DNA, 72 h; series mostly up to 28.7 µM
Procedure, shortened: as §1

CP185 = experiment: as above; details: P. falciparum in erythrocytes, SYBR Green DNA, 72 h; series mostly up to 28.7 µM
Procedure, shortened: as §1

CP191 = experiment: as above; details: P. falciparum in erythrocytes, SYBR Green DNA, 72 h; series mostly up to 28.7 µM
Procedure, shortened: as §1

CP192 = experiment: as above; details: P. falciparum in erythrocytes, SYBR Green DNA, 72 h; series mostly up to 28.7 µM
Procedure, shortened: as §1

CP194 = experiment: as above; details: P. falciparum in erythrocytes, SYBR Green DNA, 72 h; series mostly up to 28.7 µM
Procedure, shortened: as §1

CP201 = experiment: as above; details: P. falciparum in erythrocytes, SYBR Green DNA, 72 h; series mostly up to 28.7 µM
Procedure, shortened: as §1

CP211 = experiment: as above; details: P. falciparum in erythrocytes, SYBR Green DNA, 72 h; series mostly up to 28.7 µM
Procedure, shortened: as §1

CP215 = experiment: as above; details: P. falciparum in erythrocytes, SYBR Green DNA, 72 h; series mostly up to 28.7 µM
Procedure, shortened: as §1

[2] = qHTS for identification of novel therapeutic agents for treatment of microphthalmiaassociated transcription factor (MiT) renal cell carcinoma (RCC) (AID 1963991); details: CellTiter-Glo, 48 h, stronger effect = lower value
Procedure, shortened: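 Viability of three TFE3-fusion renal carcinoma lines measured by CellTiter-Glo after 48 h treatment with each of 1912 compounds at 11 concentrations. Responses scaled between DMSO (100%) and empty wells (0%) before curve fitting.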

[3] = qHTS drug screen for cell cycle checkpoint inhibitors in PARPi-resistant BRCA-mutant ovarian cancer cell lines. (AID 1963452; calls by dose curve); details: PEO1/OlaR viability, CellTiter-Glo luminescence, 96 h, stronger effect = lower value
Procedure, shortened: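 PEO1, PEO4 and PEO1/OlaR ovarian cancer cells, 600 per well, exposed 96 h at 37C to a dilution series. Viability read by CellTiter-Glo luminescence, normalized to DMSO and empty wells; activity summarized as Z-AUC.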

[4] = measured here: PEO1 parental Z-AUC

C1CCC(NC2CCCCC2)CC1
inactive: activity, negative = inhibition ([1]; parasite line A) 7.71% | activity, negative = inhibition ([1]; parasite line B) 9.08% | Potency (3D7) | Potency (7G8) | Potency (AA1029) | Potency (AS120) | Potency (ATS189) | Potency (ATS95) | Potency (C2A) | Potency (CP185) | Potency (CP191) | Potency (CP192) | Potency (CP194) | outcome (CP201) | Potency (CP211) | Potency (CP215)

C[C@H]1CCCC=CC2C[C@H](O)C[C@@H]2[C@H](O)C=CC(=O)O1 (stereo not given in full)
-5.31: z-score ([2]; TFE3-RCC viability, measured here: UOK145 Z-AUC)
-3.69: z-score ([2]; TFE3-RCC viability, measured here: UOK124 Z-AUC)
-3.99: z-score ([2]; TFE3-RCC UOK109 viability, measured here: UOK109 Z-AUC)

CC(C)(C)c1cc(C=C(C#N)C#N)cc(Br)c1O
0.988: Z-AUC ([3]; measured here: PEO4 Z-AUC)
inactive: Z-AUC [3] 1.28
1.11: Z-AUC [3, 4]

O=C(O)COc1ccccc1
inactive: activity, negative = inhibition ([1]; parasite line A) -0.911% | activity, negative = inhibition ([1]; parasite line B) 7.97% | Potency (3D7) | Potency (7G8) | Potency (AA1029) | Potency (AS120) | Potency (ATS189) | Potency (ATS95) | Potency (C2A) | Potency (CP185) | Potency (CP191) | Potency (CP192) | Potency (CP194) | outcome (CP201) | Potency (CP211) | Potency (CP215)

CC(C)[C@]12O[C@H]1[C@@H]1O[C@]13[C@]1(O[C@H]1C[C@H]1C4=C(CC[C@@]13C)C(=O)OC4)[C@@H]2O
-3.67: Z-AUC ([3]; measured here: PEO4 Z-AUC)
inactive: Z-AUC [3] -2.76
-2.59: Z-AUC [3, 4]

C=CCN1CC[C@]23CCCCC2[C@H]1Cc1ccc(O)cc13 (stereo not given in full)
inactive: activity, negative = inhibition ([1]; parasite line A) 18.6% | activity, negative = inhibition ([1]; parasite line B) 4.44% | Potency (3D7) | Potency (AA1029) | Potency (AS120) | Potency (ATS189) | Potency (ATS95) | Potency (C2A) | Potency (CP185) | Potency (CP191) | Potency (CP192) | Potency (CP194) | outcome (CP201) | Potency (CP211) | Potency (CP215)
active: Potency (7G8) 11.2 µM

CC(=O)[O][Hg][c]1ccccc1
active: Potency ([1]; parasite line A) 3.98 µM | Potency ([1]; parasite line B) 6.31 µM | Potency (3D7) 12.6 µM | Potency (7G8) 1 µM | Potency (AA1029) 4.47 µM | Potency (AS120) 3.98 µM | Potency (ATS189) 11.2 µM | Potency (ATS95) 4.47 µM | Potency (CP185) 5.01 µM | Potency (CP191) 8.91 µM | Potency (CP192) 9.53 µM | Potency (CP194) 9.53 µM | Potency (CP211) 15.1 µM | Potency (CP215) 6.01 µM

CN1C2CCC1CC(OC(=O)c1cc(Cl)cc(Cl)c1)C2 (stereo not given)
inactive: activity, negative = inhibition ([1]; parasite line A) -1.17% | activity, negative = inhibition ([1]; parasite line B) 5.18% | Potency (3D7) | Potency (AA1029) | Potency (AS120) | Potency (ATS189) | Potency (ATS95) | Potency (C2A) | Potency (CP185) | Potency (CP191) | Potency (CP192) | Potency (CP194) | outcome (CP201) | Potency (CP211) | Potency (CP215)
active: Potency (7G8) 6.31 µM

CCCCc1ccc(C(=O)O)nc1
inactive: activity, negative = inhibition ([1]; parasite line A) 0.211% | activity, negative = inhibition ([1]; parasite line B) 1.46% | Potency (3D7) | Potency (7G8) | Potency (AA1029) | Potency (AS120) | Potency (ATS189) | Potency (ATS95) | Potency (C2A) | Potency (CP185) | Potency (CP191) | Potency (CP192) | Potency (CP194) | outcome (CP201) | Potency (CP211) | Potency (CP215)

CC(C)(O)C(=O)Nc1ccc([N+](=O)[O-])c(C(F)(F)F)c1
0.85: Z-AUC ([3]; measured here: PEO4 Z-AUC)
inactive: Z-AUC [3] 1.27
0.567: Z-AUC [3, 4]

COC(C)(C)CCCC(C)C/C=C/C(C)=C/C(=O)OC(C)C (stereo not given)
inactive: Potency (ATS95) | Potency (C2A) | Potency (CP185)

NC(=O)CN1CC(O)CC1=O (stereo not given)
inactive: activity, negative = inhibition ([1]; parasite line A) 3.26% | activity, negative = inhibition ([1]; parasite line B) 7.69% | Potency (3D7) | Potency (7G8) | Potency (AA1029) | Potency (AS120) | Potency (ATS189) | Potency (ATS95) | Potency (C2A) | Potency (CP185) | Potency (CP191) | Potency (CP192) | Potency (CP194) | outcome (CP201) | Potency (CP211) | Potency (CP215)
